Columns and labels:
Test in all cases: PBM binding z-score (relative to random genomic background probes); higher = stronger binding; sequences stand for … in GC…GCGATTGACAGCGTAGAATGAAGG
[1] = tested on: FXR:RXRa (NR concentration 270 nM, RXRa partner concentration 90 nM)
Summary of the method: (§1)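 Each nuclear receptor dimer, without ligand, was incubated for 1 h on custom Agilent 4×180K protein-binding microarrays. Binding was detected with antibodies against each partner (one per run), and scanned fluorescence was regression-normalized. The binding z-scores are referenced to random human genomic background probes.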

[2] = tested on: LXRa:RXRa (NR concentration 270 nM, RXRa partner concentration 90 nM)
Summary of the method: as §1

[3] = tested on: LXRa homodimer (NR concentration 270 nM)
Summary of the method: as §1

[4] = tested on: LXRb:RXRa (NR concentration 270 nM, RXRa partner concentration 90 nM)
Summary of the method: as §1

[5] = tested on: LXRb homodimer (NR concentration 270 nM)
Summary of the method: as §1

[6] = tested on: PPARa:RXRa (NR concentration 270 nM, RXRa partner concentration 90 nM)
Summary of the method: as §1

[7] = tested on: PPARg:RXRa (NR concentration 180 nM, RXRa partner concentration 90 nM)
Summary of the method: as §1

[8] = tested on: PPARg:RXRa 270nM:90nM, anti-RXR (NR concentration 270 nM, RXRa partner concentration 90 nM)
Summary of the method: as §1

[9] = tested on: PPARg:RXRa 30nM:10nM, anti-RXR (NR concentration 30 nM, RXRa partner concentration 10 nM)
Summary of the method: as §1

[10] = tested on: PPARg:RXRa 90nM:30nM, anti-RXR (NR concentration 90 nM, RXRa partner concentration 30 nM)
Summary of the method: as §1

Sequence | PBM binding z-score [1] | PBM binding z-score [2] | PBM binding z-score [3] | PBM binding z-score [4] | PBM binding z-score [5] | PBM binding z-score [6] | PBM binding z-score [7] | PBM binding z-score [8] | PBM binding z-score [9] | PBM binding z-score [10]
TCTATTAGTTGATTAGGACAACCGAAACAGCGGA | 0.957 | 0.808 | 0.615 | 0.807 | 1.17 | 0.875 | 0.378 | 2.18 | 4.26 | 3.32
CGAACTAGGTCAAGGACAGTGGATCTCCGCACGC | 3.06 | 1.85 | -0.0741 | 1.23 | -0.565 | 4.31 | 6.9 | 6.1 | 3.35 | 5.72
TCATATAGGTACACAGGTGAAAGTCCGTAAGTTA | 0.94 | 1.1 | 0.566 | 1.09 | 0.0342 | 1.94 | 2.32 | 3.69 | 4.18 | 4.15
AGATGTAGGTTACATCCGGGTCATTCAGGCTATG | 2.09 | 4.32 | 0.937 | 2.54 | 0.043 | 4.14 | 5.05 | 4.32 | 1.77 | 3.53
GCTGCTAGGTCAACCGATGGTCAGCTAAAGCTCG | 3.72 | 2.83 | -0.00824 | 1.67 | -0.103 | 3.53 | 2.64 | 3 | 0.428 | 1.82
CCTTACGGATCACGAGGTTATAGCACGACGAGCG | 0.639 | 1.1 | 0.818 | 1.11 | 0.481 | 1.48 | 1.06 | 0.294 | 0.0325 | 0.104
TGAGTGAGGTTAAAGATCAGGGAACGTGGCGTCG | 2.78 | 2.38 | -0.367 | 1.88 | 1.13 | 4.05 | 3.48 | 4.58 | 2.61 | 3.92
TCATATAGGAAAACAGGTGAAAGTCCGTAAGTTA | 1.22 | 1.13 | 0.235 | 1.11 | -0.323 | 1.44 | 1.13 | 2.8 | 4.43 | 3.77
TCAGACAGGTGAAGGTGACTCAGGTACGCAGTCG | 0.795 | 0.409 | -0.133 | 0.864 | 0.128 | 1.58 | 0.781 | 2.13 | 3.51 | 2.83
TTACCAAGGTGAGCTGCGGTCGTTGATCCAACTC | 0.391 | 0.351 | -0.281 | -0.0836 | -1.32 | 0.597 | -0.444 | -0.0826 | -0.536 | -0.439
AGCACGAGGGCACGCTGAGTTGATAGCAGAGTAG | 0.941 | 0.602 | -0.669 | 0.23 | -1.28 | 1.61 | 1.22 | 0.752 | -0.187 | 0.162
GCTCGGAGGACCAGGTCAGAGCTTTGTCCGTAGA | 0.0133 | -0.0636 | -0.562 | -0.241 | -1.47 | 0.776 | -0.725 | -0.204 | -1.11 | -0.616

— the supplement of paper PMC6555819
